The record followed here is PubChem BioAssay (EPA / NIEHS).

SMILES strings stand for the structures. “And” between values parts separate entries of the source, which are not always exact repeats. Equal values may be shown once. The source holds several records for some structures; these can differ, active in one and inactive in another. The source made the active and inactive calls. How the source made its calls: active means hit-call score of the fitted dose curve at least 0.9, where 1 is the maximum; inactive means score below 0.9.

Read-out in the experiment: CD38, CD38 (gene 952)
Nature of the experiment: BSK_SAg_CD38: BioMAP Diversity Plus: SAg Assay for CD38 Biomarker Activity (AID 2283087). The note with it: primary human HUVEC with PBMC; actives raise or lower the signal. The protocol:
BSK_SAg is a cell-based, multiplexed-readout assay that uses umbilical vein endothelium and peripheral blood mononuclear cells, a human vascular primary cell co-culture, with measurements taken at 24 hours after chemical dosing in a 96-well plate.BSK_SAg_CD38 is one of 10 assay component(s) measured or calculated from the BSK_SAg assay. It is designed to make measurements of enzyme-linked immunosorbent assay, a form of binding reporter, as detected with fluorescence intensity signals by Enzyme-linked immunosorbent assay technology.Data from the assay component BSK_SAg_CD38 was analyzed into 1 assay endpoint. This assay endpoint, BSK_SAg_CD38, was analyzed with bidirectional fitting relative to DMSO as the negative control and baseline of activity. Using a type of binding reporter, gain or loss-of-signal activity can be used to understand changes in the signaling as they relate to the gene CD38. Furthermore, this assay endpoint can be referred to as a primary readout, because this assay has produced multiple assay endpoints where this one serves a signaling function. To generalize the intended target to other relatable targets, this assay endpoint is annotated to the cytokine intended target family, where the subfamily is other cytokine.
The levels of cell surface (or secreted, indicated by the prefix "s") biomarker endpoints were measured by ELISA. Overt cytotoxicity to cells in confluent adherent cultures (all systems other than the BT system) was assessed by measuring total protein levels using sulforhodamine B (SRB) staining in parallel cultures at the time of biomarker measurements, indicated as SRB endpoints. For proliferation assays for adherent cell types, individual cell types are cultured at sub-confluence and relative cell numbers quantified by SRB staining at time points optimized for each system (48 h: 3C and CASM3C systems; 72 h: BT and HDF3CGF systems; 96 h: SAg system). SRB was performed by staining cells with 0.1% SRB after fixation with 10% TCA and reading wells at 560 nm.Viability and proliferation of PBMC (T cells) was quantified by Alamar Blue reduction for the SAg and BT systems. For PBMC viability (referred to as PBMC Cytotoxicity within the assay endpoint names), cells were plated (75,000/well in a 96-well plate) and then chemical samples added for 1 h before addition of activators, SEB and TSST-1 (20 ng/mL final concentration each). Cells were incubated for 90 h. Then, Alamar Blue (20 uL/well) (Invitrogen, Cat DAL1100) was added for 6 h, and the plates were read with a fluorescence microplate reader at 546/580 nm (excitation/emission). For PBMC proliferation, cells were plated and activated as above but incubated for only 16 h prior to addition of Alamar Blue. Plates were read after 6 h.
Take `O=C(O)C(F)(F)C(F)(F)C(F)(F)C(F)(F)C(F)(F)C(F)(F)C(F)(F)C(F)(F)C(F)(F)C(F)(F)C(F)(F)C(F)(F)C(F)(F)F`: the result was inactive. On the same count and under the same terms, with `O=C(O)C(F)(F)C(F)(F)C(F)(F)C(F)(F)C(F)(F)C(F)(F)C(F)(F)C(F)(F)C(F)(F)C(F)(F)C(F)(F)C(F)(F)F` the entry was “inactive”. `O=P(O)(O)OCCC(F)(F)C(F)(F)C(F)(F)C(F)(F)C(F)(F)C(F)(F)F`: the result was inactive.

On to `CCCCC(CC)COP(=O)(O)OCC(CC)CCCC` (stereo not given), for which the outcome was inactive. For the compound `NC(=O)C(F)(F)C(F)(F)C(F)(F)C(F)(F)F`, the outcome was inactive. For the compound `O[Si](c1ccccc1)(c1ccccc1)c1ccccc1`, the AC50 is 32.6 µM (active). As to `O=C(O)C(F)(F)C(F)(F)OC(F)(F)F`, the result was inactive.

For `CCN(CC)c1ccc2c(C)cc(=O)oc2c1`, the result was inactive. Same read-out and setting: with `CCCCCCC(C)OC(=O)CCCCC(=O)OC(C)CCCCCC` (stereo not given) the entry was “inactive”.

On to `C=CC(=O)OCC(F)(F)C(F)(F)C(F)(F)C(F)(F)COC(=O)C=C`, for which the AC50 was 17.6 µM (active) and 20.6 µM (active).

For the compound `FC(F)(F)C(F)(F)C(F)(F)C(F)(F)C(F)(F)C(F)(F)CCS`, the outcome was inactive. Still for that read-out and setting: to `C=C(C)C(=O)OCC(F)(F)C(F)(F)C(F)(F)C(F)(F)C(F)(F)C(F)(F)C(F)(F)F` belongs “inactive”. As for `OCC(F)(F)C(F)(F)C(F)(F)F`, the outcome was inactive. Regarding `FC(F)(F)C(F)(F)C(F)(F)C(F)(F)C(F)(F)C(F)(F)C(F)(F)I`, the outcome was inactive. For `FC(F)(F)C(F)(F)C(F)(F)C(F)(F)CCI`, the result was inactive. For `CCc1c(Br)c(Br)c(Br)c(Br)c1Br`, the AC50 was 20 µM (active). On to `Nc1ccc([N+](=O)[O-])cc1O`, for which the result was inactive. With `CCc1ccc(C(c2ccc(CC)cc2)C(Cl)Cl)cc1`, the AC50 was 27.7 µM (active). For `O=S(=O)(OCC(F)F)C(F)(F)F`, the AC50 was 0.22 µM (active) and the outcome was inactive. For `CC(CCl)OP(=O)(OC(C)CCl)OC(C)CCl` (stereo not given), the outcome was inactive. Still for that read-out and setting: to `FC(F)(F)C(F)(F)C(F)(F)C(F)(F)C(F)(F)C(F)(F)CC1CO1` (stereo not given) belongs “inactive”; to `COC(=O)CCC(F)(F)C(F)(F)C(F)(F)C(F)(F)F`, “inactive”. In the case of `CCCCCCOC(=O)c1ccccc1O`, the AC50 was 40.5 µM (active) and the result was inactive. Consider `O=C(O)C(F)(F)C(F)(F)F`, for which the outcome was inactive. On to `OCCCC(F)(F)C(F)(F)C(F)(F)C(F)(F)C(F)(F)C(F)(F)C(F)(F)F`, for which the AC50 is 47.1 µM (active) and 49.3 µM (active). Regarding `OCCCC(F)(F)C(F)(F)C(F)(F)F`, the result was inactive. As for `O=S(=O)(OCCOC(F)(F)F)C(F)(F)F`, the result was inactive. Same read-out and setting: with `O=C(O)C(F)(OC(F)(F)C(F)(OC(F)(F)C(F)(OC(F)(F)C(F)(F)C(F)(F)F)C(F)(F)F)C(F)(F)F)C(F)(F)F` (stereo not given) the entry was “inactive”; with `O=C(O)C=C(C(F)(F)F)C(F)(F)F`, “inactive”; with `CCCCOCCOCCOC(=O)CCCCC(=O)OCCOCCOCCCC`, “inactive”. Turning to `Oc1ccc(Nc2ccccc2)cc1`, the AC50 was 20 µM (active). On to `FC(F)(F)C(F)(F)C(F)(F)CI`, for which the result was inactive. For `O=C(Cl)C(F)(F)C(F)(F)C(F)(F)C(F)(F)C(F)(F)C(F)(F)C(F)(F)C(F)(F)F`, the AC50 is 39.6 µM (active) and 30 µM (active); the outcome was inactive. Consider `FC(F)(I)C(F)(F)C(F)(F)C(F)(F)I`, for which the result was inactive. Still for that read-out and setting: with `O=C(O)C(F)(F)C(F)(F)C(F)(F)F` the entry was “inactive”; with `CO[Si](OC)(c1ccccc1)c1ccccc1`, “inactive”. As for `OCC(F)(F)C(F)(F)C(F)(F)C(F)(F)C(F)(F)C(F)F`, the outcome was inactive.

As usually defined, the AC50 is the concentration giving half of the maximal activity seen.
